Compound activity: PubChem, University of Kansas High Throughput Screening Laboratory
A selection: hits, their analogues and other compounds. The true share with any hit is near 3.6%.
mHTT-CaM PPI inh: mutant huntingtin-calmodulin interaction inhibitors – biochemical, AlphaScreen, primary screen; AID 1671202, 2021; 190,000 compounds, 3.6% hits; AlphaScreen His-mHTT/GST-CaM binding, luminescence; inhibition, % at 15 µM; P42858;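 further: 0% = both proteins with DMSO and 100% = one protein alone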
Pf apPOL inh: Pf-apPOL inhibitors, biochemical, fluorescence; inhibition, % at 10 µM; 210,000 compounds, 0.25% hits; AID 1794808, 2022; Recombinant Pf-apPOL, molecular beacon fluorescence, 1.5 h; Plasmodium falciparum apicoplast DNA polymerase (apPOL)
Active calls of the source: *; · = not tested or not shown; ! = a repeat was not active. No stated cut-off is given here; in the data, active means inhibition above about 50%; inactive means the rest.

SMILES	mHTT-CaM PPI inh	Pf apPOL inh
Cc1onc(-c2ccccc2Cl)c1C(=O)Nc1ccc(F)c([N+](=O)[O-])c1	23.0	-5.2
CCSc1ccccc1C(=O)Nc1nnc(C2CCCCC2)o1	37.4	-17.7
CC(Oc1ccc(Cl)cc1Cl)C(=O)NC1=NN(c2ccccc2)C(=O)C1 (stereo not drawn)	68.0*	-5.8
NC(=O)COc1cccc(/C=C2\CC/C(=C\c3cccc(OCC(N)=O)c3)C2=O)c1	23.0	-4.7
Cc1nc(C)c(-c2ccc(SCC(=O)c3ccc([N+](=O)[O-])cc3)nn2)s1	20.9	2.2
CCC(C)NC(=O)CSc1nc2n[nH]c(C)c2c(=N)n1-c1ccc(Br)cc1 (stereo not drawn)	75.0*	-1.6
CC(=O)N(Cc1ccc2c(c1)CN(C(=O)C(C)(C)C)CCO2)c1ccc(C)cc1	73.2*	-6.7
Cc1cc(NC(=O)C2CCCN(c3ncnc4c3nc3n4CCCCC3)C2)no1 (stereo not drawn)	-0.4	0.9
CCNC(=O)c1cc2c(=O)n3ccccc3nc2n(Cc2ccco2)c1=N	18.0	15.5
O=C(Nc1ccc2c(c1)OCCO2)N1CCC2(CC1)Nc1ccccc1-n1cccc12	62.4*	4.0
O=C(NCCCn1ccnc1)c1ccc(C(=O)NCCCn2ccnc2)cc1	0.3	0.0
CC(C)CCNC(=O)CCC(=O)N1CC2CCCN2c2ccccc21 (stereo not drawn)	12.5	-6.8
CC(=O)N1CCc2[nH]c3ccc(C(=O)NCc4ccc(N5CCOCC5)cc4)cc3c2C1	55.5*	-3.4
CCc1nc(SCC(=O)c2ccc(O)cc2O)n[nH]1	71.2*	-4.1
Cc1cccc(N=c2oc3c(C)ncc(CO)c3cc2C(=O)Nc2cccc(C)c2)c1	6.0	-0.5
COc1ccc(C=Nc2cccc(N=Cc3ccc(OC)c(OC)c3)c2)cc1OC	74.0*	-3.8
CC(NC(=O)c1cc2c(=O)n3ccccc3nc2n(Cc2ccco2)c1=N)c1ccccc1 (stereo not drawn)	51.0*	-2.2
Cc1ccc2n1CCN(C(=O)Nc1ccc(F)c(Cl)c1)C2C(C)C (stereo not drawn)	62.1*	-8.0
N#Cc1ccccc1NC(=O)CSc1nc2ccccc2o1	2.0	2.1
O=C(NCc1ccco1)C1CCN(c2nc3cccnc3s2)CC1	0.3	0.0
CCn1c(=N)c(C(=O)NC(C)c2ccccc2)cc2c(=O)n3cccc(C)c3nc21 (stereo not drawn)	0.0	-5.9
Cc1nc2c(C(=O)NC3CCCC3)c[nH]n2c(=O)c1Cc1ccc(Cl)cc1	55.0*	8.8
CCOC=C1SC(=S)N(c2ccc(C(C)C)cc2)C1=O	·	-13.9
Cc1ccc(C2C(C#N)=C(N)Oc3cc(O)ccc32)cc1 (stereo not drawn)	9.9	-5.9
O=C(Oc1cccc2cccnc12)c1c(F)cccc1F	·	3.0
SMILES	mHTT-CaM PPI inh	Pf apPOL inh
CC(=O)Nc1c2c(nn1C(C)(C)C)CS(=O)(=O)C2	4.0	0.9
Cc1ccc(-n2nc3c(c2NC(=O)c2ccc([N+](=O)[O-])cc2)CSC3)c(C)c1	50.0*	-4.7
OC/C=C/C=C/c1ccc(F)cc1	72.0*	3.4
Nc1c(Cl)cc2c(c1Cl)C(=O)c1ccccc1C2=O	13.0	-4.2
COc1ccc(NC(=O)c2cc3cccc(OC)c3oc2=O)c(OC)c1	2.0	100.2*
O=C(Nc1ccc2nn(-c3cccc(Cl)c3)nc2c1)c1ccccc1F	-1.0	-3.4
Cc1nc2scc(C)n2c(=O)c1NC(=O)C1CCCCC1	-5.5	0.5
O=C1CCC[C@@H]2C[C@@]3(C[C@@H]4CCN1[C@H]24)Nc1cc(Cl)c(Cl)cc1NC3=NCc1ccccc1	98.3*	-5.2
CCOc1ccc(C(=O)Nc2ccc(Nc3ccc(-n4cccn4)nn3)cc2)cc1OCC	88.0*	-7.4
COc1cc(C)c(-c2n[nH]c(C)c2Oc2ccccc2)c(O)c1	7.0	3.5
COc1ccccc1C=C1Oc2c(ccc3c2CN(CCN2CCOCC2)CO3)C1=O	57.0*	-23.7
Brc1ccc(Nc2nc(-c3cccnc3)nc3ccccc23)cc1	12.0	-0.9
O=C1NC(=O)c2cc(-c3ccccc3)ccc21	-8.0	1.6
COc1ncc(C(=O)Nc2ccc(C)c(F)c2)c(C)n1	-8.6	-2.9
Cc1ccc(C(=O)ON=C2C=CC(=NOC(=O)c3ccccc3Br)C=C2)cc1	4.0	-0.7
C=CCN1C(=O)C2CCCCN2c2ccc(C(=O)NCc3ccccc3)cc21 (stereo not drawn)	2.9	0.2
Cc1ccc(S(=O)(=O)Oc2c(Cc3ccccc3)c(=O)n(C)c3ccccc23)cc1	·	-6.9
Cc1cccc(-n2nc3c(c2NC(=O)C2CCCC2)CSC3)c1C	23.0	-4.7
N#CC1=C(N)N(c2ccc(Cl)cc2)C2=C(C(=O)CCC2)C1c1cc(Br)cs1 (stereo not drawn)	55.0*	-9.7
COc1cccc(C2C3=C(Nc4ncnn42)c2ccccc2OC3c2ccccc2OC)c1 (stereo not drawn)	64.0*	-6.8
O=C(O)CN1C(=O)/C(=C\c2ccco2)SC1=S	3.4	·
COc1ccc(-c2cc3nc4c(c(=O)n3[nH]2)CN(C(=O)c2ccccc2C)CC4)cc1	3.0	-0.6
Cc1ccccc1C1CC(c2ccc(F)cc2)Nc2nc(N)nn21 (stereo not drawn)	39.8	0.8
CCCCCC(=O)Nc1cc(-c2nc3ncccc3o2)ccc1Cl	7.0	-6.1
O=C1c2ccccc2C(=O)N1c1cccc(-c2csc(=Nc3ccccc3)n2CCO)c1	31.0	-1.3
SMILES	mHTT-CaM PPI inh	Pf apPOL inh
Cc1cccc(Nc2nc(-c3ccccn3)cs2)c1	97.0*	-1.0
Brc1csc(CN2CCc3nc(N4CCCC4)ncc3C2)c1	99.1*	5.7
CCN(CC)c1ccc(C=NCCc2ccccc2)c(O)c1	80.0*	1.6
COc1cccc(-c2nc(C3CC(=O)N(c4ccccc4)C3)no2)c1 (stereo not drawn)	-8.2	0.8
Cc1cc(C)c(C#N)c(SCC(=O)N2CCOCC2)n1	-4.3	-2.2
Cc1ccc2c(c1)N(C(=O)Nc1ccccc1Br)CC(C)O2 (stereo not drawn)	-21.5	-5.2
O=C(Nc1nc2c(s1)CN(CC(=O)N1CCCc3ccccc31)CC2)c1cnccn1	63.2*	13.5
CN(C)c1ccc2c(c1)OC(N)=C(C#N)C2c1cc(Br)cs1 (stereo not drawn)	52.9*	-4.6
COc1ccc(NC(=O)C2=C(C)NC(=O)NC2c2ccc(OC)cc2OC)c(OC)c1 (stereo not drawn)	73.0*	0.6
O=C(Nc1nc2c(s1)CN(C(=O)Cc1cccs1)CC2)c1cnccn1	14.0	16.3
O=C(c1ccc2c(c1)OCO2)N1CCc2c(nc[nH]c2=O)C1	1.1	-6.1
COc1ccc(OC)c(CN2CCc3nc(Nc4ccc5c(c4)OCCO5)ncc3C2)c1	50.0*	3.8
CC(C)=CCn1c(C(=O)N2CCN(C)CC2)cc2sc(C)cc21	40.4	-7.7
COc1cccc(-c2cc(C(=O)N3CCCC3c3cc(C)no3)on2)c1 (stereo not drawn)	-4.1	-0.7
Cc1nc2c(C(=O)NCC3CCCO3)cnn2c(C)c1Cc1cccc(Br)c1 (stereo not drawn)	96.0*	-3.7
O=C(NCc1ccc(N2CCCCCC2)nc1)c1cccs1	17.7	-3.2
O=C(CN1CCN(C(=O)Nc2ccc(Cl)cc2)CC1=O)NCCC1=CCCCC1	-2.0	-2.9
CCN1CN(c2ccc(C)cc2)c2ncccc2S1(=O)=O	-42.1	-4.9
COC[C@@H]1CCCN1c1ccc2c(c1)O[C@@H](COCc1ccccc1)CN([C@H](C)c1ccccc1)S2(=O)=O	1.3	-6.7
COc1ccc(-c2csc(/C(C#N)=C/c3ccc(F)cc3)n2)cc1	-51.7	-0.8
COC(CNC(=O)c1ccc(N2CCc3ccccc32)c([N+](=O)[O-])c1)OC	58.0*	-3.7
O=C(NCc1ccco1)c1ccc(CSCc2ccccc2Cl)o1	6.0	-18.1
